Results reported in PubChem BioAssay AID1851 (National Center for Advancing Translational Sciences (NCATS), 2009).
In all, about 16,000 compounds went through this assay and about 2,600 (16%) were called active. Inconclusive results (about 20%) are left out. Calls come from the whole dose curve; as a rule, active = well fitted curve in the direction sought with a large enough effect; inconclusive = small, poorly fitted or top-dose-only effect, or effect the other way; inactive = no such curve, though single readings can be large or run the other way. Only a sample is shown.

target: Cytochrome P450 2D6 (Homo sapiens) (UniProt P10635); test: Cytochrome panel assay with activity outcomes; conditions: recombinant CYP, pro-luciferin dealkylation, luminescence, p450-cyp2d6; series mostly up to 57.1 µM; activity, negative = inhibition: at the top concentration
Sequence (P10635 whole entry, looked up): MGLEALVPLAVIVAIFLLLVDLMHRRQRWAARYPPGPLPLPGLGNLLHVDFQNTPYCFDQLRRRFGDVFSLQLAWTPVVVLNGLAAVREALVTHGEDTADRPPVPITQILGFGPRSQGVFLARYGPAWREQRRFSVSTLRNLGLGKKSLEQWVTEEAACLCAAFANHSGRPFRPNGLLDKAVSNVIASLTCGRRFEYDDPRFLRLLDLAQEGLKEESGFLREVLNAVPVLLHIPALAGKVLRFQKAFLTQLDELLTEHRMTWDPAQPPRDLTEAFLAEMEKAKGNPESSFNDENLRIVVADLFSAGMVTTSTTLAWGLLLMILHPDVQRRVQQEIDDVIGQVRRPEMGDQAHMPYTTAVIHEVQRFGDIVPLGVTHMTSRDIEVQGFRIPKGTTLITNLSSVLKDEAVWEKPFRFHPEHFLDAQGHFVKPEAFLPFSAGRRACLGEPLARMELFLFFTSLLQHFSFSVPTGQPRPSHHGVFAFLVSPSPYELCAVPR
% is set by controls: 0 for no effect and ±100 for the full control effect.

activity, negative = inhibition, inactive:
Cc1cccc(NC(=O)CSc2nnnn2C)n1 -12.5%
CCCCSCc1nc2nc(Cl)c(Cl)nc2[nH]1 -12.2% [at 11.4 µM]
CC(C)CC(=O)Nc1ccccc1-c1nnn(CC(=O)N2CCc3ccccc3C2)n1 -23.8%
CCOCCCNC(=O)CCS(=O)(=O)Cc1ccc(C)cc1 -3.09%
O=C(NCc1ccccc1)c1ccc2c(c1)C(=O)N(CC1CCCO1)C2=O (stereo not given) -2.23%
O=C(c1cccc(F)c1)N1CCC2(CCN(Cc3cc(C(F)(F)F)cc(C(F)(F)F)c3)CC2)CC1 0.176%
CCN1C(=O)[C@H]2[C@H]3[C@H](O)[C@H](O)C/C(=N/NC(=O)OCc4ccccc4)[C@@H]3CC[C@@H]2C1=O 10.8% [at 11.4 µM]
CCOC(=O)COc1c(OC)cc(Cl)cc1C1Nc2ccccc2C(=O)N1c1cccc(C)c1 (stereo not given) -3.19%
CN1CCN(c2ncc3nc(CCc4ccccc4)c(=O)n(C)c3n2)CC1 -8.43%
Cc1c(NC(=S)/C=C2\N(C)c3ccccc3C2(C)C)c(=O)n(-c2ccccc2)n1C -13.2%
OC[C@@H](O)COc1cccc2ccccc12 8.76%
CCOC(=O)C1CCCN(C(=O)c2sc3nc(-c4ccc(OC)cc4)cn3c2C)C1 (stereo not given) 1.59%
Cc1ccc(-c2nnc(-c3ccc4ccccc4c3)o2)cc1 3.58% [at 11.4 µM]
CC(=O)N[C@@H]1CONC1=O 18.4% [at 11.4 µM]
CN1C(=O)/C(=C\c2ccccc2)Sc2ccc(C(=O)N3CCN(c4ccccn4)CC3)cc21 -1.49%
CC(C)C(=O)Nc1ccc(Sc2ccc(F)cc2)cc1 -18.6%
COc1ccc(-n2c(=O)c(-c3cn(C)c4ccccc34)nc3cncnc32)cc1 -5.82%
Cc1cccc(C)c1NC(=O)C(c1ccccc1)N1CCC1=O (stereo not given) -9.63%
COc1ccccc1CC(=O)O/N=C(\N)c1cccc([N+](=O)[O-])c1 -22.3%
N[C@H](C(=O)O)c1ccc(O)c(C(=O)O)c1 -6.21%
COC(=O)C1=C(N)Oc2cc(C)n(CC3CCCO3)c(=O)c2C1c1ccccc1OC (stereo not given) 0.229%
COc1ccc(Oc2ncc3ncc(=O)n(C4CC4)c3n2)cc1 -5.49%
CC(OC(=O)Cn1c(C(F)(F)F)nc2ccccc21)C(N)=O (stereo not given) 0.379%
O=C(NCC(c1cccnc1)N1CCOCC1)Nc1ccccc1 (stereo not given) -29%
CCCCCC(=O)N1CC2(CC(c3cccc(NC(=O)c4ccccc4)c3)=NO2)C[C@@H]1C(N)=O (stereo not given in full) 11.3%
COC(=O)[C@@]1(Cc2ccc(OC)cc2)[C@@H]2C(=CC(=O)[C@H]2CC(=O)C(=O)N(C)C)CN1C(=O)c1ccccc1 -6.49%
CON/C=C(\C=Nc1ccccc1)c1ncc(C(F)(F)F)cc1Cl 6.49%
CCCCC1(C)NC(=O)c2c(C)sc(C(=O)OCC)c2N1 (stereo not given) 5.24%
Cc1noc(C)c1C(=O)N1CCC2(CCN(Cc3ccncc3)CC2)CC1 -9.53%
O=c1c(-c2cccc(F)c2)nc2cncnc2n1-c1ccccc1 -9.29%
COc1ccc(O[C@H]2C=C[C@@H](c3ccccc3)O[C@@H]2CO/N=C\[C@@H](C)[C@H](OCc2ccccc2)C(C)C)cc1 8.39% [at 11.4 µM]
COc1ccc(C(=O)Nc2ccc(F)cc2F)cc1OC -27.1%
Cc1ccccc1C(=O)Nc1ccc(C(=O)NNC(=O)CCCOc2ccc(Cl)cc2Cl)cc1 -9.11%
O=C(CN1CCN(S(=O)(=O)c2ccccc2)CC1)NC(=O)NCc1ccccc1 30.7%
CCN(CC)C(=O)C1CCN(S(=O)(=O)c2ccc3oc4ccccc4c3c2)CC1 -29.4%
COc1ccc(/C=C/C(=O)NCc2cn(C)nc2C)cc1COc1ccc(Br)cc1 -13.3%
COC(=O)c1ccc(CCc2cc(O)ccc2O)cc1 7.07% [at 11.4 µM]
O=C(O)c1ccccc1N/N=C\c1ccnc2ccccc12 -29.2%
CCOC(=O)CC(NC(=O)c1ccco1)c1ccc(OC)cc1 (stereo not given) -7.1%
COc1cccc(CSCC(=O)O)c1 14.7% [at 11.4 µM]
CC(/C=N/NC(=O)c1cccc([N+](=O)[O-])c1)=C\c1ccccc1 -0.219%
CC(=O)Nc1ccc(-c2cc(C(=O)O)c3cc4ccccc4cc3n2)cc1 -6.98% [at 11.4 µM]
CCNC(=O)c1ccc(-n2nc(C)cc2-c2ccccc2)cc1 6.71%
O=C(C1CCCCC1)N1CC(=O)N2CCc3ccccc3[C@@H]2C1 -6.05% [at 25.6 µM]
CC(C)COP(=O)(c1ccc(N(C)C)cc1)C(O)c1ccccc1F (stereo not given) 3.33%
Cc1ccc(NC(=S)c2nc3ccccc3s2)cc1 -15.2%
COc1ccc(Nc2ncc3nc(-c4cccs4)c(=O)n(Cc4cccc(OC)c4)c3n2)cc1 4.4%
COc1ccc(C(=O)NC(CO)c2nnc(SCc3ccc(Cl)c(Cl)c3)n2C)cc1 (stereo not given) -29.4%
CC#CCCCC(=O)Nc1ccc(C(=O)O)cc1 14.3%
COc1ccc2c(c1[N+](=O)[O-])CCC/C2=N/OC(=O)c1ccccc1SC -3.18%
Cc1noc(C)c1-c1cc(NCc2cccnc2)ncn1 8.5%
Cc1noc(C)c1-c1ccc2ncnc(N(C)C)c2c1 -8.41%
CON1C(=O)C(=O)N(OC)C(C)(C)C1C (stereo not given) 3.21%
CCOc1ccc(NC(=O)N2CCC(c3ccc(C)cc3)C2)cc1 (stereo not given) -22.3%
Cc1ccccc1C(=O)Nc1cccc(NC(=S)NC(=O)c2cccs2)c1 -4.72%
CCN(CC)CCCNC(=O)C1CCC(=O)N(c2ccc(OC)cc2)C1c1ccc(F)cc1 (stereo not given) 4.23%
O=C(NNC(=O)c1ccncc1)c1ccncc1 -4.63% [at 11.4 µM]
O=C(O)CC/C=C\CC[C@H]1[C@@H](N2CCCCC2)[C@@H](O)C[C@@H]1OCc1ccc(-c2ccccc2)cc1 10.6%
c1ccc2[nH]c(NC3=NCCC3)nc2c1 -17.9%
C=CCN1C(=NC(=O)CC)SC2CS(=O)(=O)CC21 (stereo not given) -2.84%
O=c1c(C=Nc2cccc(C(F)(F)F)c2)c[nH]n1-c1cccc(Cl)n1 -18.9%
CCOc1ccc(-n2ccnc2SCC(=O)Nc2nnc(C)s2)cc1 0.439%
O=C(CSc1nc2ccccc2s1)c1sc2sc3ccccc3[n+]2c1O -14.5% [at 11.4 µM]
COc1ccc(C(=O)N2CCC3(CCCN(C(=O)Nc4cccc(F)c4)C3)CC2)cc1 -16.4%
Cn1cnnc1SCC(=O)OCN1C(=O)c2ccccc2C1=O 21.6%
CO[C@H]1COC(=O)C/C=C\[C@@H](C)COC(=O)[C@@H](OCc2ccccc2)/C=C\[C@@H]1C 1.83% [at 11.4 µM]
CCCCN1C(=O)C(NC(=O)C2CC2)(C(F)(F)F)C2=C1CC(C)(C)CC2=O (stereo not given) 8.85%
CCNC(=O)COC(=O)c1cc(-c2ccc(OC)cc2)nc2ccccc12 -27.2%
O=C(NNS(=O)(=O)c1ccc(Cl)cc1)NC1CCCCC1 -0.568%
O=C(Nc1ccccc1N1CCN(C(=O)c2ccc(Cl)cc2)CC1)c1cc(Br)ccc1Cl -24.3%
Cc1nnc(-c2cnn(-c3ccccc3)c2N)n1Cc1ccncc1 22.1%
Cc1nnsc1SCC(=O)O 16.2%
COc1ccc(/C(O)=C2/C(=O)C(=O)N(CCN3CCOCC3)C2c2ccc(C)cc2)cc1 (stereo not given) 29.8%
COc1ccc(-c2csc(-n3ncc(-c4cccs4)c3N)n2)cc1 11.5%
Nc1ccccc1S(N)(=O)=O -5.43% [at 25.6 µM]
N=C(N)N1CCc2ccccc2C1 -1.24% [at 25.6 µM]
C=C1C=C(Br)C2(OCCCO2)[C@H]2OC12 (stereo not given in full) 3.88% [at 11.4 µM]
CC(C)(SCc1ccccc1)[C@H](N)C(=O)O 1.44% [at 11.4 µM]
CCCCSc1ccc2nc(-c3ccc(C#N)cc3)cn2c1 -24.5%
COc1ccc(/C=C/C(=O)Nc2nc(C)cc(C)n2)cc1OC 7.99%

AC50, inactive:
Cc1ccc(C2CC(C(F)(F)F)n3nc(C(=O)NCCN4CCOCC4)cc3N2)cc1 (stereo not given)
Cc1cn2c(-c3ccncc3)nnc2s1

AC50, active:
O=C(CSc1ccc(Cl)cc1)Nc1cccc(NC(=O)c2ccco2)c1 6.31 µM
O=C1CSC(c2ccccc2F)N1c1cc(Cl)ccc1O (stereo not given) 31.6 µM
CCN(CC)[C@@H](C)CN1c2ccccc2Sc2ccccc21 0.158 µM
COc1ccc2[nH]cc(CCNc3ccnc(-c4cccnc4)n3)c2c1 1.26 µM
OC(COCc1ccccc1)Cn1cnc2ccccc21 (stereo not given) 14.1 µM
Cc1cc(=O)n2c3ccccc3n(CC(O)CN3CCCCC3)c2c1C#N (stereo not given) 8.91 µM
O=C(c1cccc(F)c1)N1CCC2(CC1)CCN(C(c1ccccc1)c1ccccc1)CC2 3.16 µM
CCCCCCCCC(=O)NCc1cc(OC)c(O)cc1I 7.94 µM
CCOC(=O)C1(S(=O)(=O)c2ccccc2)CCN(Cc2ccccc2)CC1 2 µM
COC(=O)N1CCC2(CCCN(Cc3ccccc3OC)C2)CC1 3.16 µM
OCCNCCCOc1cccc(Cl)c1Cl 0.158 µM
CNC(=O)[C@H](C)[C@@H]1C[C@@]1(C)[C@@H](NC(=O)OCc1ccccc1)c1ccccc1 3.16 µM
Fc1cccc(NC(=S)NCCCN2CCOCC2)c1 7.94 µM
Clc1ccc(Cc2nc(-c3cccnc3)no2)cc1 1.78 µM
COc1cccc(-c2nccc(NCc3ccccc3OC)n2)c1 0.398 µM
CN1CCc2cc(Cl)c(O)cc2[C@H](c2ccccc2)C1 0.631 µM
CC(=O)OC[C@@H]1O[C@@H](O/N=C2/C[C@@H](O)[C@@H](O)[C@@H]3[C@@H]4C(=O)N(C5CCCCC5)C(=O)[C@H]4CC[C@H]23)[C@H](OC(C)=O)[C@H](OC(C)=O)[C@@H]1OC(C)=O 3.98 µM
CCCc1cc(=O)oc2c(CN3CCOCC3)c(O)ccc12 2.24 µM
